Screening results: PubChem, several laboratories
In the library only some 4.6% were active in any assay of this set; here they are far more common.
ADAM17 inh = inhibits human ADAM17 | P78536 | recombinant ADAM17, EDANS/DABCYL FRET peptide cleavage | inhibition, % at 6.95 µM | hit rate 0.83% among 370,000 | AID 720648;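 active means inhibition above the mean of compounds lying between control limits plus 3 SD, set per campaign, cut at about 8.5% in these data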
KLK7 zymogen act = activates the human kallikrein-7 zymogen | hit rate 0.9% among 370,000 | P49862 | activation, % at 7 µM | purified proKLK7, EDANS-DABCYL substrate fluorescence; 100% is mature enzyme control, 0% vehicle;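 active means activation above the mean of all tested compounds plus 3 SD, computed per campaign excluding outliers beyond control limits, cut at about 13% in these data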
ADAM10 inh = inhibitors of human ADAM10; inhibition, % at 7 µM; hit rate 0.62% among 370,000; O14672; AID 720582; recombinant ADAM10, EDANS/DABCYL FRET peptide cleavage, 3 h;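 active means inhibition above a per-campaign cutoff equal to the mean of compounds falling between control-based bounds plus 3 SD, cut at about 20% in these data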
NR3A LBD binder = modulates the human NR3A ligand-binding domain; NR3A LBD differential scanning fluorimetry, Tm shift; 0% = protein alone, 100% = glycine-bound protein; Tm shift relative to glycine control, % at 25 µM; hit rate 2.5% among 340,000;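 active means melting temperature shift of at least 10% of the positive control shift, at one fixed dose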
FAS-TE inh = FAS thioesterase (human) inhibition; P49327; hit rate 0.67% among 360,000; AID 602261; recombinant FAS-TE, OMFH fluorogenic substrate, fluorescence endpoint; inhibition, % at 15 µM;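 active means compounds whose normalised, plate-corrected inhibition of enzyme fluorescence in the single-dose primary screen is 50% or more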
Of the large screens only hits and unclear results are named; the others gave an inactive call.

CC(=O)Nc1ccc(NC(=O)CS(=O)(=O)Cc2ccccc2)cc1	NR3A LBD binder 13
CC1(c2nnnn2Cc2ccccc2)CN(S(C)(=O)=O)CC(=O)N1Cc1cccs1 (stereo unspecified)	none (no result: NR3A LBD binder, FAS-TE inh)
O=C(CN(CCc1ccccc1)S(=O)(=O)c1ccc(Cl)s1)N1CCOCC1	none (no result: NR3A LBD binder, FAS-TE inh)
Cc1nc2ccc(NC(=O)c3ccc(Cl)s3)cc2s1	KLK7 zymogen act 13, NR3A LBD binder 27
CCO/C=N/Nc1nc(C(F)(F)F)nc2c1cnn2Cc1ccccc1	NR3A LBD binder 13
Nc1nonc1-n1nnc(C(=O)N/N=C/c2ccc3c(c2)OCO3)c1-c1ccccc1	none
O=S1(=O)c2ccc(N3CC[C@H](O)C3)cc2O[C@H]2CCN1C2	none (no result: NR3A LBD binder, FAS-TE inh)
O=C(Nc1ccccc1OC(F)F)c1ccccc1	none
O=C(COc1ncnc2ccccc12)Nc1cccc([N+](=O)[O-])c1	none
Cc1[nH]c2ccccc2c1C1=NNC(=Nc2ccc(F)cc2)SC1	NR3A LBD binder 12.0
FC(F)Sc1nc(-c2ccccc2)c(-c2ccccc2)n1C(F)F	NR3A LBD binder 18.1
CC(=O)Nc1ccc(CN2CCN(c3cccc(C(F)(F)F)c3)CC2)cc1	NR3A LBD binder 20
Cc1onc(-c2ccccc2)c1C(=O)NC(=S)Nc1sc2c(c1C#N)CCCC2	NR3A LBD binder 11
CCCN1CCS(=O)(=O)N(Cc2cn(Cc3ccc(Cl)cc3)nn2)C(C(=O)OC)C1 (stereo unspecified)	none (no result: NR3A LBD binder, FAS-TE inh)
N#C/C(=C\Nc1ccccc1O)c1nc2ccccc2o1	NR3A LBD binder 27
CN(C(=O)COC(=O)c1ccc([N+](=O)[O-])cc1)c1ccccc1	none
Cc1ccc(NC(=S)c2nc3ccccc3[nH]2)cc1	none
O=C(COc1ccccc1[N+](=O)[O-])NCCC1=CCCCC1	NR3A LBD binder 11.0
CS(=O)(=O)N(CC(=O)Nc1ccc2c(c1)OCCO2)Cc1ccc(Cl)cc1	none
C=CCn1c(=N)c(C#N)cc2c(=O)n3ccccc3nc21	none
Cc1cc(C)cc(NC(=O)Nc2ccc(-n3ccc(C(F)(F)F)n3)cc2)c1	NR3A LBD binder 17.1
COc1cc(/C=N/NC(=O)c2cc3c(ccc4ccccc43)o2)cc(OC)c1O	none (no result: NR3A LBD binder)
O=C(O)c1ccc(NS(=O)(=O)c2ccc(N3CCCC3)c([N+](=O)[O-])c2)cc1	NR3A LBD binder 10
CCOc1ccc(NC(=O)CC2C(=O)N(C)C(=S)N2Cc2ccc3c(c2)OCO3)cc1 (stereo unspecified)	NR3A LBD binder 12
O=C(Nc1cccc(F)c1)Nc1cnccn1	NR3A LBD binder 21
COc1ccccc1NS(=O)(=O)c1cccc(NC(=O)c2nc3nc(C)cc(C)n3n2)c1	none
Cc1cccn2c(=O)c(/C=C(\C#N)S(=O)(=O)c3ccccc3)c(N3CCN(C)CC3)nc12	none
O=C(N/N=C/c1c[nH]c2ccc(Br)cc12)c1ccncc1	NR3A LBD binder 25.9
Cc1cc(C)cc(NC(=O)Nc2ccc3c(c2)CCC3)c1	NR3A LBD binder 12
CCN(C(=O)COC(=O)CCS(=O)(=O)c1ccccc1)c1c(N)n(Cc2ccccc2)c(=O)[nH]c1=O	NR3A LBD binder 17
CC(=O)Nc1ccc(S(=O)(=O)N(C)CC(=O)OCC(=O)N2CCCC2=O)cc1	NR3A LBD binder 16.9
CCCn1c(CN(Cc2ccccc2)Cc2ccccc2)nc2c1c(=O)n(C)c(=O)n2C	NR3A LBD binder 14 (no result: ADAM17 inh, KLK7 zymogen act, ADAM10 inh)
Cc1ccc(Nc2nc(-c3cccnc3)cs2)cc1C	none
O=C1C=C(c2ccc3[nH]ccc3c2)C[C@@H](c2ccc(F)cc2)C1	NR3A LBD binder 21
COc1ccc(/C=N/NC(=S)N[C@H]2CC3CCC2C3)cc1 (stereo partly specified)	NR3A LBD binder 25.5
Fc1ccc(F)c(C2=NNC(=Nc3ccccc3F)SC2)c1	none
Cc1cccc(Cn2cc(COC(=O)N3CCOCC3)nn2)c1	none (no result: NR3A LBD binder, FAS-TE inh)
CC(=O)Nc1ccc(Nc2nc(-c3ccccc3)nc3ccccc23)cc1	NR3A LBD binder 11.6
C[C@]12CC(O)C3C(CCC4=CC(=O)CC[C@@]43C)C1CCC2c1csc(-c2ccccc2)n1 (stereo partly specified)	NR3A LBD binder 13
C(=N\Nc1nc(N2CCCCC2)nc(N2CCCCC2)n1)/c1c[nH]c2ccccc12	NR3A LBD binder 10
Cc1ccc(NC(=O)c2ccc(NCCCN3CCOCC3)c([N+](=O)[O-])c2)cc1Cl	none
Oc1c(/C=N/Nc2cccc3cccnc23)ccc2ccccc12	NR3A LBD binder 31.6
Cc1ccc2nc(-c3ccc(NS(=O)(=O)c4ccc(F)cc4)cc3)sc2c1	NR3A LBD binder 30.9
O=C(NCC1COc2ccccc2O1)c1ccc(NC(=O)c2c(Cl)cccc2Cl)cc1 (stereo unspecified)	none (no result: NR3A LBD binder, FAS-TE inh)
COc1ccc(C2C(C(=O)Nc3cc(OC)c(OC)c(OC)c3)CCC(=O)N2c2ccc(OC)cc2)cc1 (stereo unspecified)	none (no result: NR3A LBD binder, FAS-TE inh)
COc1ccc(NC(=O)C2CCC(=O)N2C(=O)OCc2ccccc2)cc1 (stereo unspecified)	NR3A LBD binder 10.8
COC(=O)c1ccc(NC(=O)Nc2cccc(F)c2)cc1	NR3A LBD binder 30
COc1ccc(C(=O)Nc2ccc(C(=O)Nc3nccs3)cc2)cc1[N+](=O)[O-]	NR3A LBD binder 22
CC(=O)Nc1sc2c(c1-c1nc3ccccc3s1)CCCN(C(C)C)C2	none (no result: KLK7 zymogen act, NR3A LBD binder, FAS-TE inh)
COc1ccccc1NC(=O)COc1ccccc1C(=O)c1cnn(-c2ccccc2)c1	none
COC(=O)C1=C(C)NC(C)=C(C(=O)OC)C1c1cn(-c2ccccc2)nc1-c1ccco1	KLK7 zymogen act 55
CN1C(=O)c2cc(NC(=O)Nc3ccc(F)c(F)c3)ccc2OC[C@H]2O[C@@H](CC(=O)O)CC[C@H]21	none (no result: NR3A LBD binder, FAS-TE inh)
O=C(Nc1ccc(Oc2ccc(Cl)cc2)c(Cl)c1)c1cc(I)cc(I)c1O	NR3A LBD binder 31
COC(=O)[C@H](CC(C)C)N1Cc2nnn(CC3CCCCC3)c2-c2ccccc2S1(=O)=O	none (no result: NR3A LBD binder, FAS-TE inh)
CC(C)Oc1ccc(C(=O)Nc2ccc(NC(=O)c3ccco3)c(Cl)c2)cc1	none
Cc1cc(N/N=C/c2ccc(F)cc2)nc(NCc2ccccc2)n1	NR3A LBD binder 35
Cc1n[nH]c2ccc(Br)cc2c1=O	none (no result: NR3A LBD binder)
CC(C#N)(NC(=O)CN1CCN(S(=O)(=O)c2ccc(Br)cc2Cl)CC1)C1CC1 (stereo unspecified)	NR3A LBD binder 10
COc1cccc(CN2C(=O)c3ccccc3S2(=O)=O)c1	none
COc1ccccc1Oc1ccc(NC(=O)c2ccc(Cl)cc2)cc1	none
O=C(O)CCCCCN1C(=O)/C(=C\c2cn(-c3ccccc3)nc2-c2cccs2)SC1=S	none
